Assay results: the supplement of paper PMC3334620
In all, about 33,000 sequences were measured (“E-score (-0.5 to 0.5)”: median about -0.054, highest 2% from about 0.35 on). The full list was thinned out, with the highest values kept by preference.

Target: T1, Stb5 (UniProt P38699)
T1 sequence: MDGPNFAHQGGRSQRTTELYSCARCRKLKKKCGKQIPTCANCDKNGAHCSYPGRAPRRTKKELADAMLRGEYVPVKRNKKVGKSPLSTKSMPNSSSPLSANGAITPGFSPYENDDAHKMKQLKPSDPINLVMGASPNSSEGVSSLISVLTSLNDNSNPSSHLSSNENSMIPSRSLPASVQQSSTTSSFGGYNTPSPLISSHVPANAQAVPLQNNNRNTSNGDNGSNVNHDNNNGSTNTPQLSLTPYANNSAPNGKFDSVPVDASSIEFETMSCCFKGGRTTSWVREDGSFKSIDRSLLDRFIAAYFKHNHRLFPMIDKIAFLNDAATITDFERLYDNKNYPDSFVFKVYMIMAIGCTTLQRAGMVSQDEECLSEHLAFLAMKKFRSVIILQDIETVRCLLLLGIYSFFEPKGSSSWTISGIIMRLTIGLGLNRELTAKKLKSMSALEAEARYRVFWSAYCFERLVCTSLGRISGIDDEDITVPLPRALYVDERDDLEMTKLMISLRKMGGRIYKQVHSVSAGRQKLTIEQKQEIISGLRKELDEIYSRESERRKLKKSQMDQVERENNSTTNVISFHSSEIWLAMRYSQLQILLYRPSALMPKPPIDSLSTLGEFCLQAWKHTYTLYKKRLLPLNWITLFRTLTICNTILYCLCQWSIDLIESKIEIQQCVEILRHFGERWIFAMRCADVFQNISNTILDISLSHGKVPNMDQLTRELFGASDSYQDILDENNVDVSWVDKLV
Test: PBM E-score (8-mer binding enrichment) (E-score (-0.5 to 0.5)); higher = stronger / more preferred TF binding
Conditions: protein concentration: 200 nM; construct: GST-full length
Experimental: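 Universal 'all 10-mer' protein binding microarrays (Agilent AMADID 015681) probed with GST-tagged S. cerevisiae TFs (full-length or DBD) made by in vitro transcription/translation (PURExpress), about 100-200 nM. Bound TF was detected with fluorescent anti-GST. Each ungapped 8-mer (which stands for itself and its reverse complement) is scored by the PBM enrichment score (E-score), a modified Wilcoxon-Mann-Whitney statistic from -0.5 to +0.5, computed with the Universal PBM Analysis Suite. Scale: above 0.35 generally sequence-specific binding.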

Sequence	PBM E-score
CATAGAGG	-0.173
CCATTCTC	-0.126
CCGACGAC	0.312
CACCGCAA	0.368
CCCTGGCG	0.114
CGCTGATC	0.0743
TGTACGAA	-0.0429
GACCCCGA	0.377
CGGTCCTC	0.16
CGGCGGGA	0.347
CGCCGCCC	0.352
AGTCCCGA	0.342
AACCGGCG	0.313
AACGGTGT	0.425
TAGCACTA	-0.246
CACCGGCC	0.318
CCCCGGTA	0.298
CGCCCCGA	0.328
CTGCACTA	-0.0814
CAGGCCGC	0.187
CAGCCATA	-0.263
CAACGAAC	0.079
ACGCCTAT	-0.198
CGGTACTA	0.474
ACGGTACG	0.214

Sequence	PBM E-score
CGGAACTA	0.44
GCGGCGGA	0.333
CCACCGCC	0.282
ACCGACGG	0.42
CCCCCAAG	-0.233
GCGGTGAA	0.345
TAGACCAA	-0.239
CCCGAACC	0.144
GAAGTTCA	-0.189
CGACGGAG	0.339
AATGCCGT	0.425
CACCGAAC	0.366
TCCCGACA	0.291
ATATATCC	0.398
ATAGTACG	-0.0437
GGGGCATA	0.083
ATGATGCA	-0.187
GAGTAGCC	-0.178
CTAAAGGA	0.0339
CAAACCCG	0.216
GAGTCCGC	0.371
CCGGGTCA	0.176
CTCCCTAC	-0.0607
TACCCACA	-0.228
ATAGCGCC	0.361

Sequence	PBM E-score
AGTCGGTC	0.259
TTCACAAA	-0.00748
TAGATTGA	0.0223
AATATATT	0.208
ACTCTCTA	-0.205
ACCCCCCA	-0.204
CACCGCAC	0.357
ACCCCGAA	0.37
ATGCGTTG	-0.0346
AGTCTTAC	-0.185
GGGTCCGA	0.332
GCGATTCA	0.00506
AGCGGCTG	0.0872
CCCGACCG	0.355
GCTTGAAA	-0.11
AGGGCAGG	-0.205
AATCGGTC	0.234
CGCCAGTC	0.131
CATGCCGC	0.312
TGCCAGAA	-0.307
AGGCCCCA	-0.255
TCCTCCGA	0.157
AAGGACGG	0.162
GACCGGGC	0.211
AGTACCCA	-0.101

Sequence	PBM E-score
AGCGCCAC	0.162
ATCCTATA	-0.0861
ATAATGCG	0.0614
ACTGGGGG	-0.28
TGGCGCCA	0.0517
ACCGGGGG	0.286
AATTCCTA	-0.258
ACCGACAT	0.322
GGTCTTAA	0.355
TAGAACAA	-0.15
GAAGCGGA	0.282
CACCGGCG	0.417
CGGTGTCA	0.471
ACCCCGAT	0.441
CTAATGCC	0.285
AACATCCC	0.149
AGGTTCTA	0.0114
CCGGTGTC	0.408
AGGCGACG	-0.112
GGGCTAAC	-0.0393
AACTAGCA	-0.134
CTATACCC	0.229
AGCTAAAT	0.088
ATACCGTG	0.249
AAGTACCA	-0.0936

Sequence	PBM E-score
AATGACTC	-0.235
GACCGAAC	0.145
AATTGATG	0.0383
ATCTCCGA	0.394
ATGGACTC	-0.103
CGGTATTC	0.275
CATGCCCG	0.122
CGACGGAC	0.368
CGGTAACA	0.36
CATGTGCC	-0.177
AATCCCGG	0.352
GATGCAGC	0.0949
CACCGATC	0.359
CTAAAAGC	0.0851
ACCGCACG	0.153
AGGCGTCA	-0.0617
CTATATCC	0.187
CGGATGTC	0.223
AAACGCCG	0.449
CGTCCGTC	0.21
CCACCTAA	-0.0966
CAGCAGGG	-0.0502
ATATCCGA	0.37
ACGGTCAG	-0.0787
CTAACGCC	0.316

Sequence	PBM E-score
CTATCGGA	0.402
AATACCGC	0.454
CGGAAGTA	0.352
AGTCGTAG	-0.232
GCTTTTAC	0.265
AGCGGAGA	0.236
ACGGTGTG	0.288
ACAGGATC	-0.312
AAAGCCGT	0.324
ATCTTGGG	-0.145
CTTTTTAC	0.145
GCTCCGGA	0.368
GGGATCTA	0.0662
CTTCGGGA	0.131
CGTTCCGA	0.00452
ACCGGTGA	0.319
AAGGCCGG	0.407
AGACTTAA	-0.288
CTATGCGC	0.116
ACACCGCG	0.444
ATGCCGGC	0.301
CCGGTGAC	0.292
AAGAAGTA	-0.102
TAGCCGGA	0.279
GACCCCGC	0.391

Sequence	PBM E-score
ACCGACAA	0.369
GACTTCCA	-0.177
CACACCGC	0.394
TGTGCTAA	0.0576
ATAAGACC	0.397
ACCCCCCG	0.204
AATACCGG	0.417
GACCGCAC	0.18
CACCGGCA	0.377
CCCATTGC	0.0345
CGGGGGAA	0.257
AGAGAACC	-0.125
GATACTCC	0.146
AGTGTTTA	-0.0504
GGGACTAA	0.246
AAGAACTA	-0.0107
ACTCCGTA	0.35
CACGCCCG	0.0876
CTTGCCAC	-0.0929
AGCTCCGG	0.362
ACCCCGAG	0.351
AACCGACC	0.244
GACCGGAA	0.21
ACCACCCA	-0.217
ACCCCGGT	0.356

Sequence	PBM E-score
AAACGCCA	-0.046
ACGGGTAG	-0.0642
AACCCCAA	-0.0237
AGTACCAG	-0.0537
AATACCAT	-0.0252
AACCCCCT	-0.247
ACGGATAG	-0.0573
TAAATGCA	-0.18
GAATCGAA	-0.175
GGGTTCTA	0.162
AGCGGGGG	0.277
ATAGAGTG	-0.054
ACAGTAAT	-0.154
TCCGACGA	0.252
ACGGGCAC	0.105
AGAGGTAC	-0.205
AGGTAACA	-0.111
GTCGGAAA	0.274
AGGCGCGA	-0.00867
AGCACTTA	-0.0929
ATAAGGCC	0.359
CCCCGACC	0.355
GTCCCGAA	0.121
AACATATT	-0.109
ATAGAAGA	-0.05

Sequence	PBM E-score
AACTCTAG	-0.33
CGCACCTC	-0.0539
AACCCCGG	0.453
AGTAGTTG	-0.0997
CAGTCCGG	0.189
AGCGCCGC	0.41
ATAGCACG	-0.0126
CCCTCTCA	-0.284
ACGCCTCT	-0.306
AGTCCGCA	0.323
CACTCCGC	0.307
CAATGGCA	0.022
AGTCCACC	0.0594
AGACACCC	-0.231
GTGAGCAA	-0.0477
GGGAAATA	0.134
GAGAGGCC	-0.0937
AATCACCG	0.441
ATCGTATC	-0.175
GACCGTTA	0.278
ACCGGACC	0.354
CTTCCCTA	-0.161
GGAATAAC	0.177
GGCGGACA	0.357
CTACCGCC	0.305

Sequence	PBM E-score
AAAATGTT	-0.267
ATTGCCGA	0.318
ACCGCCCC	0.367
CGCTGGGC	0.106
CGGACCAG	0.0937
AGGCAGTA	-0.205
AACACCAG	0.011
AGCGGCAC	0.355
ACGCCGAC	0.435
GCCGCGCC	0.221
AAGGCCGC	0.441
ACGATCGG	0.298
ACGATCCT	-0.231
CCGGAGCC	0.182
AAAGTAAG	-0.119
AAGGTGAT	0.117
GGTATTAC	0.386
AGGGGCTA	-0.0747
ATGCGGGC	0.087
CGGTCCGA	0.389
GCGGTGGA	0.177
ATCGCCTC	-0.271
GGGTGTCA	-0.073
ACAGAATC	-0.16
ACTGCGCG	0.122

Sequence	PBM E-score
CCAACCTC	-0.111
AAGGCCTT	-0.163
CCGCCGCG	0.363
GTAACTAC	0.109
AAACCGAA	-0.0132
AGGCGATA	-0.0449
GCAGACGC	-0.0745
CTCGGAGA	0.136
CACCGGGC	0.375
GCCGCACA	0.206
CTTTTATC	0.161
AGGCGATC	-0.302
GACCGCTC	0.267
CGGTGGCA	0.299
ATGCCGCC	0.423
AAACCGCC	0.302
AGTCAAGC	-0.3
AGTGCCGA	0.387
ACCATCCA	-0.118
CGCCCGAC	0.33
CCCGGTGA	0.261
AGTACGAT	-0.165
GTTTCTTA	0.00445
CTCGGCAC	0.187
CCATCTAA	-0.192

Sequence	PBM E-score
CCAGACGG	0.179
CCGACAAG	0.266
TCTGTGCA	-0.195
ACCGGACA	0.321
ATGCCCAA	-0.116
ATACCGAA	0.242
ACGGCCGT	0.226
ACGCCGGG	0.306
ATAAGGGC	0.0814
CCCGCGCG	0.342
ATAATACC	0.368
GGCCTCCC	-0.0321
AGGCCGAT	0.295
AGACCCAG	-0.291
CGGCCTCA	0.363
GAGCAAGC	-0.168
GGCGGACC	0.412
CGGCGGTA	0.451
CGAAGGAA	-0.188
CGCCGACA	0.354
AATTTTAT	0.292
CACCTGTA	-0.208
GTCTCCGA	0.23
CGTGATAC	-0.0683
TAGTCCGA	0.309

Sequence	PBM E-score
CCGAACTA	0.177
CACCGACA	0.44
GCCGCGGA	0.299
CTTGACTA	-0.193
CCCCGCCA	0.406
CGGCAGTA	0.4
ACCAGGCA	-0.187
CCCGCCGC	0.347
AACTCCGC	0.438
GATCTACC	-0.0916
CACCCCGC	0.394
AAAGACCC	0.0704
GGTTGTAA	0.0915
AAGTGCCG	0.409
AAAGTTTG	-0.169
GGGGAGTA	0.0545
AACACCAT	0.0943
ATAACACC	0.461
CCCCGACG	0.449
CCCGACGC	0.388
GAGTCGGA	0.307
ACGGACCA	0.237
GGTGGACA	0.00374
GACCCGAC	0.295
AGCACCTA	-0.104

Sequence	PBM E-score
AAAGCACC	0.311
CGGGCCTC	0.108
ACAGCCCC	-0.0495
AGCGGACT	0.39
CGGAACTC	0.0793
GCCGATGA	0.357
GGGCTTTA	0.326
AAGCCCAT	-0.0309
ACCAGACA	-0.0752
CATGTGGG	-0.114
CCACCGCA	0.245
GGGTCATA	-0.00196
CGACAGTA	0.0893
AAAACGTC	-0.179
CCCGCTGC	0.209
CTAGTACC	0.226
CGACACCC	0.0971
CGCACCGC	0.352
AAGCCTCT	-0.318
CTTATCAA	-0.125
